Data published in PubChem BioAssay (NCATS).
Values joined by “and” are separate entries in the source; they are usually repeats but may differ in a detail not shown here. Equal values may be shown once. Records with an inconclusive call do not appear. Where a structure was tested more than once in an assay, its records may differ in their call. Active and inactive are the calls of the source. Unless noted, the call rests on the fitted dose curve.

Legend:
[1] = Cell Viability - LYMP2-001 (AID 921; active means well fitted curve in the direction sought with a large enough effect; an effect the other way counts as inactive or inconclusive;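 further: series mostly up to about 92 µM; cells exposed to compound for 24 h at 37 °C; 0% = DMSO only and full inhibition = tetraoctylammonium bromide control wells; nearly all actives have a fitted effect of over 70% in size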)
Summary of the method: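 CellTiter-Glo luminescence (intracellular ATP) after 24 hr compound exposure at 37 C, 2500 lymphoblastoid cells/well in complete medium. AC50 fitted with standard Hill equation; tetraoctylammonium bromide positive control.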

[2] = MultiTox-Fluor Cytotoxicity Assay - LYMP1-001 - Live Cells (AID 947; active means well fitted curve in the direction sought with a large enough effect; an effect the other way counts as inactive or inconclusive;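 further: 0% = DMSO only and full inhibition = tetraoctylammonium bromide control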)
[3] = MultiTox-Fluor Cytotoxicity Assay - LYMP1-003 - Dead Cells (AID 961; active means well fitted curve in the direction sought with a large enough effect; an effect the other way counts as inactive or inconclusive; further: nearly all actives have a fitted effect of over 70% in size)
Summary of the method: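 LYMP1-003 lymphoblastoid, 2500 cells/well, 5 hr settle then 16 hr cpd at 37 C; MultiTox-Fluor reagent 60 min RT; Ex/Em 485/520 dead-cell signal; norm. DMSO = 0%, 15 uM tetraoctylammonium bromide = 100%; Hill AC50.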

[4] = Cell Viability - LYMP2-012 (AID 982; active means well fitted curve in the direction sought with a large enough effect; an effect the other way counts as inactive or inconclusive;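 further: cellular ATP by luciferase luminescence where a drop means cytotoxicity; cells exposed to compound for one day before reading; 0% = DMSO only and full loss = 92 µM tetraoctylammonium bromide; nearly all actives have a fitted effect of over 55% in size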)
[5] = biological target: Estrogen receptor (Homo sapiens) (UniProt P03372); test: qHTS assay for small molecule antagonists of estrogen receptor alpha signaling (AID 588513; active means well fitted curve in the direction sought with a large enough effect in the signal ratio, with a control signal flat, not every such curve was filed as active; the % refers to the signal ratio; further: on the % scale 0 is the no-effect control and ±100 the full control effect)
Summary of the method: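 Beta-lactamase reporter, antagonist mode, HEK 293 GripTite cells; 0.5nM E2 stimulus, 18 h, 37 C; CCF4 dye 2 h RT; fluorescence. IC50 and efficacy from Hill fits, normalized to E2 and DMSO.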

[6] = biological target: Estrogen receptor (Homo sapiens) (UniProt P03372); test: qHTS assay for small molecule agonists of estrogen receptor alpha signaling (AID 588514); further: nearly all actives have a fitted effect of over 70% in size; further: potency means the concentration at half of the fitted maximal effect;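 on activation: 0% = vehicle only and 100% = reference agonist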
Summary of the method: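 ER-alpha-UAS-bla GripTite HEK 293 cells in medium with 2% charcoal/dextran-treated FBS were treated with compound titrations at 37 C for 18 hrs; beta-lactamase reporter read by CCF4 fluorescence after 2 hrs at RT.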

[7] = biological target: Bile acid receptor (Homo sapiens) (UniProt Q96RI1); test: qHTS assay for small molecule antagonists of farnesoid X receptor signaling (AID 588526); further: on the % scale 0 is the no-effect control and ±100 the full control effect
Summary of the method: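 Beta-lactamase reporter antagonist mode: HEK293T FXR-UAS-bla cells, titrated compound, CDCA stimulation, 16 h 37 C, CCF4 dye 2 h RT. Data normalized to CDCA 50 uM and DMSO; Hill-fit IC50.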

[8] = biological target: Bile acid receptor (Homo sapiens) (UniProt Q96RI1); test: qHTS assay for small molecule agonists of farnesoid X receptor signaling (AID 588527); conditions: HEK293T FXR-UAS-bla, beta-lactamase ratio, 16 h; stronger effect = higher value;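 further: series mostly up to about 77 µM; 0% = vehicle basal and 100% = reference agonist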
Summary of the method: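 Read-out: beta-lactamase reporter fluorescence with CCF4 substrate in GeneBLAzer FXR-UAS-bla HEK293T cells, after 16 h compound exposure at 37 C. Response scaled between DMSO basal (0%) and chenodeoxycholic acid at 100 uM (100%).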

[9] = biological target: Glucocorticoid receptor (Homo sapiens) (UniProt P04150); test: qHTS assay for small molecule agonists of glucocorticoid receptor signaling (AID 588532; active means well fitted curve in the direction sought with a large enough effect in the signal ratio, with a control signal flat; the % refers to the signal ratio;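 further: 100% = dexamethasone at 0.1 µM and 0% = DMSO only wells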); conditions: HeLa MMTV-bla, beta-lactamase ratio, agonist, 18 h; stronger effect = higher value; percent of dexamethasone control, DMSO zero
Summary of the method: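 Using MMTV-bla HeLa cells in medium with 1% stripped FBS and 25 mM HEPES, compounds were titrated and incubated overnight-length (18 h). Beta-lactamase cleavage of CCF4 was quantified by dual-emission fluorescence.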

[10] = biological target: Glucocorticoid receptor (Homo sapiens) (UniProt P04150); test: qHTS assay for small molecule antagonists of glucocorticoid receptor signaling (AID 588533; active means well fitted inhibition curve with a large enough effect in the signal ratio, with a control signal flat, not every such curve was filed as active; the % refers to the signal ratio;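 further: cells stimulated with 2 nM dexamethasone as agonist; on the % scale 0 is the no-effect control and ±100 the full control effect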)
Summary of the method: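 Antagonist-mode qHTS: compound titrations added to GRE-bla HeLa cells, then dexamethasone 2 nM final; 18 h, 37 C. CCF4 FRET fluorescence normalized to dexamethasone and DMSO; IC50 from Hill fit.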

[11] = biological target: Vitamin D3 receptor (Homo sapiens) (UniProt P11473); test: qHTS assay for small molecule antagonists of vitamin D receptor signaling (AID 588541);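 further: receptor activated by calcitriol during compound treatment; series mostly up to about 77 µM; on the % scale 0 is the no-effect control and ±100 the full control effect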
Summary of the method: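 Antagonist-mode beta-lactamase reporter assay: HEK293T VDR-UAS-bla cells were exposed to titrated compound alongside 1-alpha,25-dihydroxyvitamin D3 at 3 nM final for 16 h. Values were normalized to the 50 nM agonist control and DMSO basal, with IC50 and efficacy from Hill equation fits.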

[12] = biological target: Vitamin D3 receptor (Homo sapiens) (UniProt P11473); test: qHTS assay for small molecule agonists of vitamin D receptor signaling (AID 588543);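 further: 0% = DMSO basal and 100% = reference agonist control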
Summary of the method: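 β-lactamase reporter, VDR-UAS-bla HEK293T, agonist mode. Cells plated 5 h at 37 °C, compound titration 16 h at 37 °C, CCF4 dye 2 h RT, ratio 460/530 nm. Hill fit → EC50, efficacy vs 50 nM 1α,25-(OH)2D3.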

[13] = qHTS assay for small molecule agonists of the antioxidant response element (ARE) signaling pathway (AID 651741; active means well fitted activation curve with a large enough effect in the signal ratio; the % refers to the signal ratio; further: potency means the concentration at half of the fitted maximal effect; on activation: % of control where 0% means no effect)
Summary of the method: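 Seeding 2,000 ARE-bla HepG2 cells per well preceded a 5 h incubation at 37 C/5% CO2 and a 16 h compound exposure at 37 C. Beta-lactamase reporter activity was then quantified by fluorescence after 2 h with LiveBLAzer B/G FRET substrate.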

[14] = qHTS assay for small molecule activators of the p53 signaling pathway (AID 651743; active means well fitted activation curve with a large enough effect in the signal ratio, not every such curve was filed as active; the % refers to the signal ratio; further: series mostly up to about 92 µM; % of control where 0% means no effect); conditions: HCT-116 p53RE-bla, beta-lactamase FRET ratio, 16 h; activation: stronger effect = higher value
Summary of the method: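 Screen for p53 pathway agonists uses stably transfected p53RE-bla HCT-116 cells, 4,000 per well, treated 16 h at 37 C with compounds in DMSO.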

[15] = biological target: Nuclear receptor ROR-gamma (Homo sapiens) (UniProt P51449); test: qHTS assay for small molecule antagonists of the retinoid-related orphan receptor gamma (ROR-gamma) signaling pathway (AID 651802; active means well fitted curve in the direction sought with a large enough effect; an effect the other way counts as inactive or inconclusive; further: series mostly up to about 92 µM; on the % scale 0 is the no-effect control and ±100 the full control effect; nearly all actives have a fitted effect of over 60% in size)
Summary of the method: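 CHO cells carrying TET-inducible ROR-gamma and an ROR response element–luciferase reporter were exposed to compound, then induced with doxycycline. After 16hr at 37C, luminescence was read; lower signal indicates antagonism.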

[16] = qHTS assay for small molecule antagonists of the retinoid-related orphan receptor gamma (ROR-gamma) signaling pathway - cell viability counter screen (AID 720652; active means well fitted curve in the direction sought with a large enough effect in the repeat runs; an effect the other way counts as inactive or inconclusive)
Summary of the method: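 Counter screen in CHO cells carrying TET-inducible ROR-gamma and an ROR response element-luciferase reporter; cells plated 5 hr, compound pinned, doxycycline added, then 16 hr at 37 C. Viability read as intracellular ATP by CellTiter-Glo luminescence.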

[17] = biological target: Nuclear receptor subfamily 1 group I member 2 (Rattus norvegicus) (UniProt Q9R1A7); test: qHTS assay for small molecule activators of the rat pregnane X receptor (rPXR) signaling pathway (AID 651751; call rule not given here; further: 0% is about no effect); conditions: rPXR reporter cells, luciferase (One-Glo), 24 h
[18] = qHTS assay for small molecule activators of the human pregnane X receptor (PXR) signaling pathway (AID 720659; call rule not given here; further: 0% is about no effect)
[19] = biological target: Peroxisome proliferator-activated receptor gamma (Homo sapiens) (UniProt P37231); test: qHTS assay for small molecule agonists of peroxisome proliferator-activated receptor gamma signaling (AID 588536; active means well fitted curve in the direction sought with a large enough effect in the signal ratio, with a control signal flat, not every such curve was filed as active; the % refers to the signal ratio;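 further: 0% = DMSO basal wells and 100% = rosiglitazone at 2 µM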)
Summary of the method: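 Test agents, titrated, stimulated HEK293 UAS-bla cells overnight (16 h, 37 C). Substrate CCF4 was then added for two hours at room temperature before fluorescence reading.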

[20] = qHTS assay for small molecule activators of the nuclear factor-kappa B (NF-kB) signaling pathway (AID 651749; active means well fitted activation curve with a large enough effect in the signal ratio; the % refers to the signal ratio; further: potency means the concentration at half of the fitted maximal effect; on activation: series mostly up to about 77 µM; % of control where 0% means no effect); conditions: NF-kB-bla ME-180 cells, beta-lactamase FRET ratio, 16 h; activation: stronger effect = higher value
Summary of the method: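 Stably transfected ME-180 line; NF-kB response element upstream of beta-lactamase. Treatment: compound or DMSO, 16 hr. Detection: fluorescent FRET substrate.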

Glucocorticoid receptor (Homo sapiens), sequence (P04150 whole entry, looked up): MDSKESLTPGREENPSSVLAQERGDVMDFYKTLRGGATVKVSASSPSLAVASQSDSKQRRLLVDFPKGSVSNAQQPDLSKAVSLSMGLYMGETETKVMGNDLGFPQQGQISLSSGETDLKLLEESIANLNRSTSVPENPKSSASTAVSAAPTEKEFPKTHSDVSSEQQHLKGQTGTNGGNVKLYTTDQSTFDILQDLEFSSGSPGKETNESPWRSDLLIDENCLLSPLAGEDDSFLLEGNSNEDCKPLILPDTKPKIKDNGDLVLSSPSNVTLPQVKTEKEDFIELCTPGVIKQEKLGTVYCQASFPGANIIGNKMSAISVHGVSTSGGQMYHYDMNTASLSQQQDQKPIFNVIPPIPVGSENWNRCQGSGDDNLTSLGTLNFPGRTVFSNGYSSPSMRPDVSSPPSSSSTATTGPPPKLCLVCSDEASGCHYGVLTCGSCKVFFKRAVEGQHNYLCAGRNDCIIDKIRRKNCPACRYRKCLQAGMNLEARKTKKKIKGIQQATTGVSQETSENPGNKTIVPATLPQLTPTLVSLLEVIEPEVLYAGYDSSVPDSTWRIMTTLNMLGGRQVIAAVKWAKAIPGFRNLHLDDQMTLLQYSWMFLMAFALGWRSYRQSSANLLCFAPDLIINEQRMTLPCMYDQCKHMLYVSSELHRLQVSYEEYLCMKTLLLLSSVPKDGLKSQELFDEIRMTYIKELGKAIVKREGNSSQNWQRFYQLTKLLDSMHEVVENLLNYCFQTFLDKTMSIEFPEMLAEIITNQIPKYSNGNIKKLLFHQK
Peroxisome proliferator-activated receptor gamma (Homo sapiens), sequence (P37231 whole entry, looked up): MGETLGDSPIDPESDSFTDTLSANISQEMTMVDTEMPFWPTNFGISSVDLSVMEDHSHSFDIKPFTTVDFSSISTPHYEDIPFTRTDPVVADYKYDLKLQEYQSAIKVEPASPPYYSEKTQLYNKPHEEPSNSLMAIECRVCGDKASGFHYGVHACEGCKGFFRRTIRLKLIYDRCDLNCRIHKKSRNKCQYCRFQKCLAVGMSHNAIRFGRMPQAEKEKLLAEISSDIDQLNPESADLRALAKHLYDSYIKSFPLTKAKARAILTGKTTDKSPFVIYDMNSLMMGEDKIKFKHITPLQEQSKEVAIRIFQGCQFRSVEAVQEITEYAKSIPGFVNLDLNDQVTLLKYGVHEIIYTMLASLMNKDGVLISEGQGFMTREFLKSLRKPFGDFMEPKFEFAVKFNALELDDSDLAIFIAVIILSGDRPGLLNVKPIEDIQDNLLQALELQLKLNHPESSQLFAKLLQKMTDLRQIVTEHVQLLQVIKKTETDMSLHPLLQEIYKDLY
Nuclear receptor subfamily 1 group I member 2 (Rattus norvegicus), sequence (Q9R1A7 whole entry, looked up): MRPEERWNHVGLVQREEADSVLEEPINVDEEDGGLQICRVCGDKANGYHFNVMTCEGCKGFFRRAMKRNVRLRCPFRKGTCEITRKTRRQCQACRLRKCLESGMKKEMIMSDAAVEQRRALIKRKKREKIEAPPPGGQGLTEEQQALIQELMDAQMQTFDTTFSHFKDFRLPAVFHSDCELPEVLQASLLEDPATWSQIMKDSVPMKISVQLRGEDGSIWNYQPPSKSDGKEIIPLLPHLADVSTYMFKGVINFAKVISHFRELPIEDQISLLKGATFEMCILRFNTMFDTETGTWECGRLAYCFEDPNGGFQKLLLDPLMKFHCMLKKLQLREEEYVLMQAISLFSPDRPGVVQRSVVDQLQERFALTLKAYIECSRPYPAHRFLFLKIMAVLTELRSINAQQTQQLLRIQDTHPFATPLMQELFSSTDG
Estrogen receptor (Homo sapiens), sequence (P03372 whole entry, looked up): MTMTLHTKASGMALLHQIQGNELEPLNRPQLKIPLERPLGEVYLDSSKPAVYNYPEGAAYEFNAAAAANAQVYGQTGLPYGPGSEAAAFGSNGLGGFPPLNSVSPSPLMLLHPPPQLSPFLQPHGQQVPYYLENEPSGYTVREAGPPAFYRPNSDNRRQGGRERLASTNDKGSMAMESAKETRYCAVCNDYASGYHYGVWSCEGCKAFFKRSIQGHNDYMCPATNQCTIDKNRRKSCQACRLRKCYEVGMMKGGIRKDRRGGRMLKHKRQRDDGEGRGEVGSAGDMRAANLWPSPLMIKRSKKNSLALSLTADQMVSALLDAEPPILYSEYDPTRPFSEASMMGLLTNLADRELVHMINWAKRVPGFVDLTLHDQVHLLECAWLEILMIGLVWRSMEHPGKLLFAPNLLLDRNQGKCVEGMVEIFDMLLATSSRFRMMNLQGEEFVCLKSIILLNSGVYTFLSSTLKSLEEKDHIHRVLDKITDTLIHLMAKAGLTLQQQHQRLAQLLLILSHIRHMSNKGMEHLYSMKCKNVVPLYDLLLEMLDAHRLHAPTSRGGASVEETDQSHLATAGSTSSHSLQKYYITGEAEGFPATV
Bile acid receptor (Homo sapiens), sequence (Q96RI1 whole entry, looked up): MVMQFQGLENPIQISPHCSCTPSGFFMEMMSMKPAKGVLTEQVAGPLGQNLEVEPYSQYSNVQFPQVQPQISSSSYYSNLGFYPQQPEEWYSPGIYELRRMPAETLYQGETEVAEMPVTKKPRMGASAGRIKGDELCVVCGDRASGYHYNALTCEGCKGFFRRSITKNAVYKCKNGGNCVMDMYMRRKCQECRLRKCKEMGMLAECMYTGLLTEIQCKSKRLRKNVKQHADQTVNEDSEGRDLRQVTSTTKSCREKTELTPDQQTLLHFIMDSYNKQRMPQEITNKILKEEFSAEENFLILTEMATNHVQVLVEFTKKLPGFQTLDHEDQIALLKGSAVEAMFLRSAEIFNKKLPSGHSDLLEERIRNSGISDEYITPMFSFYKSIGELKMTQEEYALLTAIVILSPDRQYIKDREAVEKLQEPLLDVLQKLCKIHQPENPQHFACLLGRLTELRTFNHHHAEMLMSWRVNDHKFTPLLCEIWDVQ
Nuclear receptor ROR-gamma (Homo sapiens), sequence (P51449 whole entry, looked up): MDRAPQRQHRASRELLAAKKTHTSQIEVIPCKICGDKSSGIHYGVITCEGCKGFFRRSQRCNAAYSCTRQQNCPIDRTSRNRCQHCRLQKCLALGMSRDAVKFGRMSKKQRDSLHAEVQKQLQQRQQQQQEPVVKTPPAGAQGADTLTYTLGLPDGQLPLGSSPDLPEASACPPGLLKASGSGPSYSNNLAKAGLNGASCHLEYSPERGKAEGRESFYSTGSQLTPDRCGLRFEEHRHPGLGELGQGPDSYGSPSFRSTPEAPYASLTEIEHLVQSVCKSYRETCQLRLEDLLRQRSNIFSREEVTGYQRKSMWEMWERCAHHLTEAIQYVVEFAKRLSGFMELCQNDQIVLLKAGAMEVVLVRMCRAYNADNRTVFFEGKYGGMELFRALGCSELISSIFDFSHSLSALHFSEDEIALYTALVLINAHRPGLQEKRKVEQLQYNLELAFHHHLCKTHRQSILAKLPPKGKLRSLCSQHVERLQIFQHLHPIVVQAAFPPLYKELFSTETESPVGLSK
Vitamin D3 receptor (Homo sapiens), sequence (P11473 whole entry, looked up): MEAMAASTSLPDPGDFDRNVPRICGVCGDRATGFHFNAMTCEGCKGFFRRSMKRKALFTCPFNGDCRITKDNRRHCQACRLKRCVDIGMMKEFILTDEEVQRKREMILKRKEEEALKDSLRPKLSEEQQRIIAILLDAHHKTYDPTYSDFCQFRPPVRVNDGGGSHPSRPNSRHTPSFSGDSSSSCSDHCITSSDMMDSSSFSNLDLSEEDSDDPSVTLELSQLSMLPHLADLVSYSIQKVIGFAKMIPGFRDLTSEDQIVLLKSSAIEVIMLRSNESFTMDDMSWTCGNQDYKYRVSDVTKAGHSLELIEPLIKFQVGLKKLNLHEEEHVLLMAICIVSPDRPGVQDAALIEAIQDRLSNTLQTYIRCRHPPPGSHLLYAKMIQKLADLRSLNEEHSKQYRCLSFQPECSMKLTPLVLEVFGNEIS

ClC(Cl)(Cl)c1ccccc1
inactive: Potency [1] | Potency [2] | Potency [3] | Potency [4] | Potency [5] | Potency [6] | outcome [7] | activation [8] -1.47% and 0.945% | activation [9] -6.79% and 7.81% | Potency [10] | outcome [11] | outcome [12] | Potency [13] | activation [14] -3.47% and -2.04% | Potency [15] | Potency [16] | max response [17] 1.62% and -4.94% | outcome [18]

COc1ccc(C=O)cc1OC
inactive: Potency [1] | Potency [2] | Potency [4] | Potency [5] | Potency [6] | outcome [19] | Potency [13] | activation [14] -1.53% and 0.661% | Potency [15] | Potency [16] | max response [17] -2.56% and 1.92% | outcome [18]

O=[N+]([O-])c1ccc(Cl)c(Cl)c1
inactive: Potency [1] | Potency [2] | Potency [3] | Potency [5] | Potency [6] | outcome [7] | activation [8] 1.09% | activation [9] 0.986% | Potency [10] | outcome [19] | outcome [11] | outcome [12] | activation [20] -0.387% | Potency [15] | Potency [16] | max response [17] 0.633% | outcome [18]

CCN(CC)c1ccccc1
inactive: Potency [1] | Potency [2] | Potency [4] | Potency [5] | Potency [6] | outcome [7] | activation [8] -2.77% | activation [9] -4.16% | Potency [10] | outcome [19] | outcome [11] | outcome [12] | Potency [13] | activation [14] 0.724% | activation [20] -0.976% | Potency [15] | Potency [16] | max response [17] -0.145% | outcome [18]

COc1ccc(N)cc1
inactive: Potency [1] | Potency [2] | Potency [3] | Potency [4] | activation [9] -7.51% and 3.18% | Potency [10] | outcome [19] | activation [14] -2.17% and -1.84% | Potency [15] | Potency [16] | outcome [18]

Cc1ccc([N+](=O)[O-])cc1C
inactive: Potency [1] | Potency [2] | Potency [3] | Potency [4] | Potency [5] | Potency [6] | outcome [7] | activation [8] -0.387% and 0.526% | outcome [19] | outcome [11] | outcome [12] | Potency [13] | activation [20] 0.21% and 0.188% | Potency [15] | Potency [16] | max response [17] 1.14% and -0.13% | outcome [18]

CCCC(=O)Cl
inactive: Potency [1] | Potency [2] | Potency [3] | Potency [4] | Potency [5] | Potency [6] | outcome [7] | activation [8] 0.327% | activation [9] 7.24% | Potency [10] | outcome [19] | outcome [11] | outcome [12] | activation [14] -0.024% | activation [20] -0.622% | Potency [15] | Potency [16] | max response [17] -1.41% | outcome [18]

ClC(Cl)=C(Cl)C(Cl)=C(Cl)Cl
inactive: Potency [2] | Potency [3] | Potency [5] | Potency [6] | activation [9] -16.2% | Potency [10] | outcome [19] | Potency [13] | Potency [15] | Potency [16] | max response [17] 2.24% and -2.02% | outcome [18]

CN(CCOc1ccc(C[C@H](Nc2ccccc2C(=O)c2ccccc2)C(=O)O)cc1)c1ccccn1
inactive: activation [8] -7.09%

c1ccc(-c2ccccc2)cc1
inactive: Potency [3] | Potency [4] | Potency [5] | Potency [6] | outcome [7] | activation [8] -2.99% and -4% | activation [9] -0.478% and -3.49% | Potency [10] | outcome [19] | activation [14] 2.71% and -2.97% | activation [20] 0.41% and 0.224% | Potency [15] | Potency [16]
inactive and 54.5 µM (active): Potency [13]

Clc1nc(Cl)nc(Nc2ccccc2Cl)n1
active: Potency [20] 25.1 µM
inactive: Potency [1] | Potency [2] | Potency [4] | Potency [5] | Potency [6] | activation [9] 0.42% and 30.1% | Potency [10] | outcome [19] | outcome [11] | outcome [12] | activation [14] -1.67% and -3.76% | activation [20] 0.657% | Potency [15] | Potency [16]

Clc1cccc(C(Cl)(Cl)Cl)n1
inactive: Potency [1] | Potency [2] | Potency [3] | Potency [4] | Potency [5] | Potency [6] | outcome [7] | activation [8] 0.959% and 2.76% | outcome [19] | Potency [13] | activation [14] 0.471% and 1.28% | Potency [15] | Potency [16] | max response [17] -2.08% and -3.74% | outcome [18]

CN=C=S
active: Potency [6] 20 µM
inactive: Potency [1] | Potency [2] | Potency [3] | Potency [4] | Potency [5] | outcome [7] | activation [8] 2.73% and -2.27% | outcome [19] | outcome [11] | outcome [12] | Potency [13] | activation [14] -0.537% and -2.4% | activation [20] 0.411% and -0.263% | Potency [15] | max response [17] 1.38% and 4.99% | outcome [18]

CCC[CH2][Sn]([Cl])([Cl])[Cl]
active: Potency [13] 13.3 µM
inactive: Potency [1] | Potency [2] | Potency [4] | Potency [5] | Potency [6] | outcome [7] | activation [8] -3.23% and -2.97% | activation [9] -4.16% and -3.24% | Potency [10] | outcome [19] | activation [14] 0.255% and 3.17% | activation [20] -0.955% and -1.49% | Potency [15] | Potency [16] | max response [17] 2.08% and 0.146% | outcome [18]

ClC(Cl)=C(Cl)Cl
inactive: Potency [1] | Potency [2] | Potency [3] | Potency [4] | outcome [7] | activation [8] 0.975% and -2.66% | outcome [19] | outcome [11] | outcome [12] | Potency [13] | activation [14] -0.0832% and 0.219% | activation [20] 0.509% and -0.543% | Potency [15] | Potency [16] | max response [17] -0.799% and 2.48% | outcome [18]

c1ccc(OP(Oc2ccccc2)Oc2ccccc2)cc1
inactive: Potency [1] | Potency [2] | Potency [4] | Potency [5] | Potency [6] | activation [9] 10.9% and -3.42% | Potency [10] | outcome [19] | outcome [11] | outcome [12] | activation [14] -2.41% and -6.19% | activation [20] -3.6% and -0.416% | Potency [15] | Potency [16] | max response [17] 0.576% and -1.05% | outcome [18]

CCCCOCCOP(=O)(OCCOCCCC)OCCOCCCC
inactive: Potency [1] | Potency [2] | Potency [3] | Potency [4] | Potency [5] | Potency [6] | activation [9] 0.713% and -16.4% | Potency [10] | outcome [19] | outcome [11] | outcome [12] | activation [14] -1.25% and 0.739% | activation [20] -1.15% and -0.483% | Potency [16]
